KB-3-1 tox – kills parental KB-3-1 adenocarcinoma cells; KB-3-1 viability, CellTiter-Glo ATP luminescence, 72 h; Potency, µM (top dose mostly 46.1 µM), most hits filed as cytotoxic; hit rate 1.4% among 400,000; AID 1347075; further: nearly all actives have a fitted effect of over 60% in size
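Cytotoxicity in the drug-sensitive parental line KB-3-1 was scored as loss of CellTiter-Glo luminescence following 72 h incubation with compound. Values come from curve fitting of normalized concentration-response data.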
MCF10A rerep – inducers of DNA re-replication in MCF 10A breast cells. Potency, µM (top dose mostly 46.1 µM), usual class: activators. MCF 10A DNA re-replication, Hoechst nuclear intensity, 48 h. AID 624296. hit rate 2.9% among 350,000; further: nearly all actives have a fitted effect of over 50% in size
KB-V1 cytotox – KB-V1 MDR subline cytotoxicity; Potency, µM (highest dose often 46.1 µM), most hits filed as cytotoxic; KB-V1 MDR cells viability, CellTiter-Glo, 72 h; hit rate 3.4% among 400,000; further: nearly all actives have a fitted effect of over 60% in size
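Drug-selected KB-V1 cells, grown in DMEM lacking phenol red with 10% FBS, receive compound titrations; after three days at 37 degrees C, surviving cell ATP is quantified by CellTiter-Glo luminescence and responses normalized and curve-fitted.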
DRD3 antagonist – blocks the human D3 dopamine receptor; P35462; hit rate 2.5% among 360,000; max response, negative = inhibition, %; D3R cells, DiscoveRx beta-arrestin luminescence, antagonist mode; hits give low values; in the data active means max response below about -50%; inconclusive means no clear call, values can overlap the other calls
Target sequence (P35462 whole entry, looked up): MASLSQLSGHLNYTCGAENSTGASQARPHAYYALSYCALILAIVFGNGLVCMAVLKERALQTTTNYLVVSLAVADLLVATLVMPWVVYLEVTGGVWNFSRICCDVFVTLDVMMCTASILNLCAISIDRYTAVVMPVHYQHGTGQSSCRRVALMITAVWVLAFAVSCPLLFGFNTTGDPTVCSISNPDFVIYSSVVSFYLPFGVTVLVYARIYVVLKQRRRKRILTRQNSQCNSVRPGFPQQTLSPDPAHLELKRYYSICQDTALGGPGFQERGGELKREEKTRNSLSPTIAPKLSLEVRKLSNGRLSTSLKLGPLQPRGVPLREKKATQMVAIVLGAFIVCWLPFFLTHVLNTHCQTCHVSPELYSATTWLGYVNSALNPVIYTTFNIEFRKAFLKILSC
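Cells plated overnight at 1500 cells/well, then exposed to library compounds with dopamine controls for 90 minutes at 37 degrees C. DiscoveRx reagent added for 30–60 minutes at room temperature; luminescence read, quantitative HTS format.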
SW480 rerep – inducers of DNA re-replication in SW480 colon cancer cells; SW480 DNA re-replication, Hoechst DNA content imaging, 48 h; Potency, µM (titrated, usually from 46.1 µM), actives largely listed as activators; hit rate 1.8% among 340,000; further: nearly all actives have a fitted effect of over 55% in size
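Image-based read-out: total Hoechst fluorescence of nuclei (405 nm excitation, 500-530 nm emission), with hits raising the fraction of high-intensity nuclei. SW480 colon cells incubated 48 hr with compounds at 37 C.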
DRD3 agonist – agonists of human D3 dopamine receptor; AID 652048; P35462; hit rate 0.58% among 410,000; D3R DiscoveRx beta-arrestin cells, luminescence, 90 min; max activation, %; in the data active means max activation above about 30%
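Agonist-mode cell screen: cells plated at 1500/well and incubated overnight at 37 °C, then exposed to library compounds for 90 min at 37 °C. Detection reagent was added for 30–60 min at room temperature, and luminescence was read.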
Hits are given with their value; - = inactive; ? = inconclusive; . = not tested or not shown. Sampled rows, rich in hits. Any-hit rate of the full collection: about 8.9%. Unless noted, the call rests on the fitted dose curve; in most records, active means well fitted curve in the direction sought with a large enough effect; inconclusive means small, poorly fitted or top-dose-only effect, or another doubt; inactive means no such curve, though single readings can be large; an effect the other way counts as inactive or inconclusive.

SMILES | KB-3-1 tox | MCF10A rerep | KB-V1 cytotox | DRD3 antagonist | SW480 rerep | DRD3 agonist
CN(C(=O)CSc1ncccn1)C1CCS(=O)(=O)C1 (stereo not drawn) | - | - | - | - | - | -
O=[N+]([O-])c1cc(Cl)ccc1N1CCCC1 | - | - | - | - | - | -
CC1=C(C(=O)Nc2ccccc2)C(c2cccs2)n2nc(SCc3ccccc3)nc2N1 (stereo not drawn) | - | . | - | . | . | -
Cc1nn(-c2ccccc2)c2sc(C(=O)NNC(=O)COc3cccc4ccccc34)cc12 | ? | 23µM | 18µM | - | ? | -
CCCCSC1=N/C(=C/c2ccsc2)C(=O)N1c1ccccc1 | - | ? | 16µM | - | - | -
O=c1oc2cc(O)ccc2cc1S(=O)(=O)c1ccccc1 | - | 2.6µM | ? | - | - | 35
CC(C)[C@@H]1Cc2[nH]c(=O)[nH]c(=O)c2[C@H](C)O1 | ? | . | 18.4µM | - | . | -
CCNC(=O)c1ccc2nc(-c3ccccc3)c(-c3ccccc3)nc2c1 | - | . | - | . | . | .
OCCOc1cccc(CN2CCC(CO)(CCOc3ccccc3)CC2)c1 | - | - | - | - | 18µM | -
COc1ccc(-c2ccnc3nc(N4CCN(c5ccccc5)CC4)nn23)cc1 | ? | ? | 21µM | - | - | -
CCSc1nnc(NC(=O)c2csc3c2CCCC3)s1 | - | ? | - | - | 15µM | -
CCOc1ccc(NS(=O)(=O)c2ccc(C(=O)NCC(c3ccco3)N(C)C)cc2)cc1 (stereo not drawn) | - | - | ? | - | - | -
OC(c1ccccc1)(c1ccccc1)C1CCN(CCCOc2ccc(F)cc2)CC1 | - | . | ? | -95.2 | . | -
Cc1ccc(C(=O)c2cc([N+](=O)[O-])ccc2N2CCCCC2)c(C)c1 | 0.82µM | ? | 1.6µM | -56 | 1.3µM | -
Cc1ccc2nc(NC(=O)C3CCN(S(=O)(=O)c4cccs4)CC3)sc2c1 | ? | - | 4.6µM | - | - | -
Oc1c(Br)cc(Br)cc1/C=N/Nc1ccc(Cl)nn1 | ? | ? | - | -68 | ? | -
C=CCN1c2ccccc2Sc2cnccc21 | - | . | ? | - | . | -
O=C(Nc1ccccc1F)c1ccc(C(=O)c2ccccc2)cc1 | - | - | ? | -73 | - | -
O=C(CSc1nc2ccccc2n1Cc1ccccc1)N1CCN(c2ccc(F)cc2)CC1 | - | . | - | . | . | -
CCC(C)c1ccc(S(=O)(=O)N2CCN(CC(O)COCC3CCCO3)CC2)cc1 (stereo not drawn) | - | - | - | - | - | -
CCOC(=O)CC(NC(=O)c1ccco1)c1ccc(OC)cc1 (stereo not drawn) | - | - | 23µM | - | - | -
S=C(NCCN1CCOCC1)Nc1ccc(-c2nc3ccccc3[nH]2)cc1 | ? | 1µM | - | - | - | -
CS/C(=C\[N+](=O)[O-])Nc1ccc(Cl)cc1 | - | ? | - | -84 | - | -
CN(C)CCCN(C(=O)c1ccc(S(=O)(=O)N(C)C)cc1)c1nc2cc3c(cc2s1)OCO3 | - | - | - | - | - | -
Nc1c(C(=O)NCc2ccco2)c2nc3ccccc3nc2n1CCc1ccc(F)cc1 | - | ? | 16µM | -63 | 5.8µM | -
SMILES | KB-3-1 tox | MCF10A rerep | KB-V1 cytotox | DRD3 antagonist | SW480 rerep | DRD3 agonist
O=[N+]([O-])c1ccc(O)c(/C=N/Nc2ccccn2)c1 | ? | ? | - | -70 | 1.3µM | -
CC(=O)NC(c1ccc(Cl)cc1Cl)c1ccc2cccnc2c1O (stereo not drawn) | ? | ? | - | - | - | -
Cc1c(C(=O)N2CCCC2)oc2c1-c1nn(CC(=O)NC(C)c3ccccc3)cc1CC2 (stereo not drawn) | . | . | . | . | . | -
Cc1cccc(NC(=O)c2ccc(C(=O)Nc3cccc(C)c3C)cc2)c1C | - | . | ? | . | . | -
CCOc1ccc(C(=O)N(Cc2cc(OC)c(OC)c(OC)c2)c2ccccn2)cc1 | - | . | - | . | . | -
Cc1cccc(Nc2nnc(SC/C(O)=C(\C#N)c3nc4ccccc4[nH]3)s2)c1 | ? | 16.4µM | - | - | - | -
CCN(CC)C(=O)c1sc2c(c1C)c(=O)n(-c1ccc(OC)cc1OC)c(=O)n2CC(=O)Nc1ccccc1 | - | . | ? | . | . | -

Screens from PubChem.
